Measurements as given in PubChem BioAssay AID1159580 (chemical genetic matrix, 2015).
In all, about 5,500 compounds went through this assay and about 2,000 (36%) were called active. Not shown: some 18% with an inconclusive outcome. The list shows a part of the results. A number with no mark means an inactive call. No stated cut-off is given here; in the data, active means normalized growth mostly below about 0.91 (no sharp cut-off); inconclusive means no clear call, values can overlap the other calls; inactive means mostly above about 0.92.

Assay: chemical genetic growth profiling, strain panel (AID 1159580);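 further: tested at 20 µM; growth read once vehicle control cultures reached saturation at 30 °C; 1 = growth at the plate median or of vehicle wells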
Settings: S. cerevisiae deletion strains, growth OD

SMILES: CC(C)=CCCC(C)C1CC[C@@]2(C)C3=C(CC[C@]12C)C1(C)CC[C@H](O)C(C)(C)C1CC3 (stereo not given in full)
- normalized growth (locus YBR021W, strain FUR4, stronger effect = lower value): 0.867
- normalized growth (locus YBR229C, strain ROT2, stronger effect = lower value): 1.02
- normalized growth (locus YCL029C, strain bik1, stronger effect = lower value): 0.972
- normalized growth (locus YDL035C, strain GPR1, stronger effect = lower value): 0.904
- normalized growth (locus YDL074C, strain BRE1, stronger effect = lower value): 0.962
- normalized growth (locus YDL101C, strain DUN1, stronger effect = lower value): 0.992
- normalized growth (locus YDL185W, strain tfp1, stronger effect = lower value): 1.01
- normalized growth (locus YDL192W, strain arf1, stronger effect = lower value): 0.977
- normalized growth (locus YDR101C, strain arx1, stronger effect = lower value): 1.01
- normalized growth (locus YDR150W, strain NUM1, stronger effect = lower value): 1.05
- normalized growth (locus YDR162C, strain NBP2, stronger effect = lower value): 0.958
- normalized growth (locus YDR318W, strain mcm21, stronger effect = lower value): 0.985
- normalized growth (locus YDR388W, stronger effect = lower value): 1.03
- normalized growth (locus YDR502C, strain sam2, stronger effect = lower value): 0.945
- normalized growth (locus YER110C, stronger effect = lower value): 1.01
- normalized growth (locus YER155C, strain BEM2, stronger effect = lower value): 1.03
- normalized growth (locus YER167W, strain BCK2, stronger effect = lower value): 1.05
- normalized growth (locus YGL078C, strain dbp3, stronger effect = lower value): 0.875 (active)
- normalized growth (locus YGL086W, strain mad1, stronger effect = lower value): 1
- normalized growth (locus YGL248W, strain PDE1, stronger effect = lower value): 0.929
- normalized growth (locus YGR135W, strain pre9, stronger effect = lower value): 0.941
- normalized growth (locus YGR252W, strain gcn5, stronger effect = lower value): 0.78
- normalized growth (locus YHR079C, strain IRE1 (second series), stronger effect = lower value): 1.01
- normalized growth (locus YHR094C, strain hxt1, stronger effect = lower value): 1.02
- normalized growth (locus YHR129C, strain ARP1, stronger effect = lower value): 1.04
- normalized growth (locus YHR200W, strain rpn10, stronger effect = lower value): 1.01
- normalized growth (locus YIL066C, strain RNR3, stronger effect = lower value): 1.03
- normalized growth (locus YIL073C, strain SPO22, stronger effect = lower value): 0.923
- normalized growth (locus YIL125W, strain kgd1, stronger effect = lower value): 1.04
- normalized growth (locus YIR030C, strain dcg1, stronger effect = lower value): 1.02
- normalized growth (locus YJL095W, strain BCK1, stronger effect = lower value): 0.947
- normalized growth (locus YJL134W, strain LCB3, stronger effect = lower value): 1.04
- normalized growth (locus YJL168C, strain set2, stronger effect = lower value): 1.02
- normalized growth (locus YJL187C, strain SWE1 (second series), stronger effect = lower value): 0.959
- normalized growth (locus YKL009W, strain mrt4, stronger effect = lower value): 0.822 (active)
- normalized growth (locus YKL068W, stronger effect = lower value): 1.03
- normalized growth (locus YKL085W, strain MDH1 (second series), stronger effect = lower value): 1.05
- normalized growth (locus YKL085W, strain MDH1, stronger effect = lower value): 1.05
- normalized growth (locus YKR001C, strain vps1, stronger effect = lower value): 0.94
- normalized growth (locus YLR039C, strain RIC1, stronger effect = lower value): 0.702
- normalized growth (locus YLR058C, strain SHM2, stronger effect = lower value): 0.981
- normalized growth (locus YLR102C, strain apc9, stronger effect = lower value): 1.01
- normalized growth (locus YLR262C, strain YPT6, stronger effect = lower value): 0.664
- normalized growth (locus YLR268W, strain sec22, stronger effect = lower value): 0.957
- normalized growth (locus YLR371W, strain rom2, stronger effect = lower value): 1.02
- normalized growth (locus YLR418C, strain cdc73, stronger effect = lower value): 0.877
- normalized growth (locus YML016C, strain PPZ1, stronger effect = lower value): 1.03
- normalized growth (locus YML032C, strain rad52, stronger effect = lower value): 0.956
- normalized growth (locus YML124C, strain tub3, stronger effect = lower value): 1.03
- normalized growth (locus YMR078C, strain ctf18, stronger effect = lower value): 1.03
- normalized growth (locus YMR223W, strain ubp8, stronger effect = lower value): 0.978
- normalized growth (locus YMR307W, strain GAS1, stronger effect = lower value): 0.952
- normalized growth (locus YNL067W, strain RPL9B, stronger effect = lower value): 0.988
- normalized growth (locus YNL128W, strain TEP1, stronger effect = lower value): 0.98
- normalized growth (locus YNL233W, strain BNI4, stronger effect = lower value): 0.994
- normalized growth (locus YNL250W, strain rad50, stronger effect = lower value): 0.966
- normalized growth (locus YNL271C, strain bni1, stronger effect = lower value): 0.994
- normalized growth (locus YNL298W, strain CLA4, stronger effect = lower value): 0.924
- normalized growth (locus YNL307C, strain MCK1, stronger effect = lower value): 0.998
- normalized growth (locus YNR052C, strain pop2, stronger effect = lower value): 0.961
- normalized growth (locus YOL006C, strain TOP1, stronger effect = lower value): 0.903
- normalized growth (locus YOL012C, strain htz1): 1.68
- normalized growth (locus YOL147C, strain pex11, stronger effect = lower value): 1.04
- normalized growth (locus YOR061W, strain CKA2, stronger effect = lower value): 1.01
- normalized growth (locus YOR069W, strain VPS5, stronger effect = lower value): 1.02
- normalized growth (locus YOR136W, strain idh2, stronger effect = lower value): 0.998
- normalized growth (locus YOR144C, strain elg1, stronger effect = lower value): 1.02
- normalized growth (locus YOR184W, strain ser1, stronger effect = lower value): 0.891
- normalized growth (locus YOR316C, strain cot1, stronger effect = lower value): 1.02
- normalized growth (locus YPL241C, strain CIN2, stronger effect = lower value): 1.03
- normalized growth (locus YPR119W, strain clb2, stronger effect = lower value): 1.03
- normalized growth (locus YPR141C, strain kar3, stronger effect = lower value): 1.04
- normalized growth (locus YPR163C, strain tif3, stronger effect = lower value): 0.93
- normalized growth (locus YPR167C, strain met16, stronger effect = lower value): 0.973
- normalized growth (strain wtn01, stronger effect = lower value): 0.974
